Assay outcomes from PubChem BioAssay.
The list is not random: actives were taken first. Their share in the collection is about 0.9%.
PPARg SRC-1 ag: PPARgamma agonists recruiting SRC-1 coactivator, primary screen, biochemical; actives 0.41% (n = 200,000); AID 631, 2007; activation, % at 8 µM; Peroxisome proliferator-activated receptor gamma (Homo sapiens), P37231; PPARgamma-SRC-1 coactivator recruitment biochemical assay; in the data active means activation above about 19%
Target sequence (P37231 whole entry, looked up): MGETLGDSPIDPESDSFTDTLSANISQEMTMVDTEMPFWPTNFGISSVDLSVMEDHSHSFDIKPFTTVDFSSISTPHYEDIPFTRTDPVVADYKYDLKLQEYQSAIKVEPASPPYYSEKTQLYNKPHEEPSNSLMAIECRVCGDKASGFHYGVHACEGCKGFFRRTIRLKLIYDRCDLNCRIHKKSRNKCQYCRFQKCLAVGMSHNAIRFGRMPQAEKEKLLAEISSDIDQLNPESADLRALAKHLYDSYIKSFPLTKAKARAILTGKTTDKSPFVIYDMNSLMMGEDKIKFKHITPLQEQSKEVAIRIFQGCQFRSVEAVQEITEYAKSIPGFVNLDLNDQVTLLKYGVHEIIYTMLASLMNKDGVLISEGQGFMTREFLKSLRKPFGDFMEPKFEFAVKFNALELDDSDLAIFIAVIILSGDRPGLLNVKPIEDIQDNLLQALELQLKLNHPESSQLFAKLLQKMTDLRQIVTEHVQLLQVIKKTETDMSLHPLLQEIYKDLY
SRC1 TRFRET art: TR-FRET detection interference compounds, primary screen, artefact control for PPARgamma SRC-1 recruitment agonists, biochemical, TR-FRET emission ratio | TR-FRET detection artefact counter-screen; stronger effect = higher value | TR-FRET ratio at 8 µM | actives 0.34% (n = 99,000) | AID 1051, 2008; in the data active means TR-FRET ratio above about 2300
PPARg SRC2 recr: agonists of PPARg-SRC-2 recruitment, primary screen, biochemical, HTS; Peroxisome proliferator-activated receptor gamma (Homo sapiens), P37231; PPARgamma LBD-SRC-2 recruitment; activation, % at 8 µM; actives 0.34% (n = 200,000); in the data active means activation above about 22%
SRC3 TRFRET art: TR-FRET detection interference compounds, artefact control for PPARgamma SRC-3 recruitment agonists, biochemical, TR-FRET ratio; TR-FRET ratio at 8 µM; actives 0.39% (n = 99,000); TR-FRET artefact counter-screen, PPARgamma/SRC-3 format; stronger effect = higher value
PPARg SRC-3 ag: PPARgamma agonists recruiting SRC-3 coactivator, primary screen, biochemical; Peroxisome proliferator-activated receptor gamma (Homo sapiens), P37231; activation, % at 8 µM; actives 0.26% (n = 200,000); biochemical PPARgamma/SRC-3 coactivator recruitment assay; in the data active means activation above about 23%
SRC2 TRFRET art: TR-FRET signal artefacts, primary screen, artefact control for PPARgamma SRC-2 agonist project, biochemical. TR-FRET artefact counter-screen; stronger effect = higher value. TR-FRET ratio at 8 µM. actives 0.4% (n = 200,000)
Of the large screens only hits and unclear results are named; the others gave an inactive call. Unless noted, no stated cut-off is given here; in the data, active means TR-FRET ratio above about 2000; inactive means the rest.

CCCN(CCC)C1=N/C(=C\c2ccco2)C(=O)N1c1ccccc1	none (no result: SRC1 TRFRET art, SRC3 TRFRET art)
CC(C)c1nnc(SCC(=O)N2CCN(C(=O)c3ccco3)CC2)n1N	none
CCN(CC)S(=O)(=O)c1ccc(N2CCOCC2)c(NC(=O)c2cc(-c3ccccn3)nc3ccccc23)c1	SRC1 TRFRET art 2421, SRC3 TRFRET art 2191
COc1cccc(C(=O)Nc2nc(-c3ccc(S(=O)(=O)N4CCOCC4)cc3)cs2)c1	SRC2 TRFRET art 2385 (no result: SRC1 TRFRET art, SRC3 TRFRET art)
Cc1onc(-c2ccccc2)c1C(=O)Nc1nc(-c2ccccc2)cs1	SRC2 TRFRET art 2194 (no result: SRC1 TRFRET art, SRC3 TRFRET art)
CCc1ccc(OCC(=O)NNC(=O)CSc2ncnc3sc(C)c(C)c23)cc1	PPARg SRC-1 ag 54 (no result: SRC1 TRFRET art, SRC3 TRFRET art)
O=[N+]([O-])c1ccc(N/N=C/c2c[nH]c3ccccc23)cc1	none (no result: SRC1 TRFRET art, SRC3 TRFRET art)
CCn1c(-c2nn(C)cc2Cl)n[nH]c1=S	none
Cc1cc2cc(CNC(=O)Nc3ccc(Cl)c(Cl)c3)ccc2n1C	SRC1 TRFRET art 2614
O=C(NCc1ccco1)c1cc(-c2ccncc2)nc2ccccc12	none (no result: SRC1 TRFRET art, SRC3 TRFRET art)
O=C(O)CCCC(=O)Nc1ccc(Br)cc1C(=O)O	none (no result: SRC1 TRFRET art, SRC3 TRFRET art)
O=C(C1CCCN(S(=O)(=O)c2ccc(F)cc2)C1)N(Cc1cccs1)C1CC1 (stereo not given)	SRC1 TRFRET art 2408
CC(=O)c1ccccc1NC(=O)CSc1nnc2ccccn12	none (no result: SRC1 TRFRET art, SRC3 TRFRET art)
O=C(c1ccccc1)c1cnc(-c2ccc(Cl)cc2)s1	PPARg SRC-1 ag 28.6 (no result: SRC1 TRFRET art, SRC3 TRFRET art)
CS(=O)(=O)N1CCC(C(=O)N2CCN(C(c3ccccc3)c3ccccc3)CC2)CC1	none
CCC(=O)N(CCc1ccc(OC)c(OC)c1)Cc1cc2ccc(C)cc2n2nnnc12	none
N#Cc1c(-c2ccccc2Cl)cc(-c2ccccc2)nc1Br	SRC3 TRFRET art 2059
Cc1ccc(S(=O)(=O)N2CCCC(C(=O)N(Cc3cccs3)C3CC3)C2)cc1 (stereo not given)	SRC2 TRFRET art 2180
O=C(CSc1ncnc2c1oc1ccccc12)Nc1ccccc1C(F)(F)F	none
COc1ccccc1NC(=O)C1=C(C)NC(SCC(=O)c2ccc(C)cc2)=C(C#N)C1c1ccco1 (stereo not given)	SRC2 TRFRET art 2554 (no result: SRC1 TRFRET art, SRC3 TRFRET art)
CC(C)(C)c1ccc(OCc2ccc(C(=O)N3CCOCC3)o2)cc1	PPARg SRC2 recr 25, SRC2 TRFRET art 2010
COc1cc(OC)cc(C(=O)NCC(=O)OCC(=O)/C=C2/N(C)c3ccccc3C2(C)C)c1	none
Cc1ccc(S(=O)(=O)N2CCCN(c3nc4cc(C)ccc4cc3C#N)CC2)cc1	SRC2 TRFRET art 3009 (no result: SRC1 TRFRET art, SRC3 TRFRET art)
N#Cc1ccc(/C=N/N=C(N)N)cc1	PPARg SRC-3 ag 26 (no result: SRC1 TRFRET art, SRC3 TRFRET art)
CCC(=O)NC(=S)Nc1ccc(NC(=S)NC(=O)c2ccccc2)cc1	PPARg SRC-1 ag 24.3, SRC1 TRFRET art 2679
COc1cccc(CNC(=S)Nc2cc(OC)ccc2OC)c1	none
COc1cc(OC)cc(-c2nnc(SCC(=O)N(Cc3ccccc3)C(C)(C)C)o2)c1	PPARg SRC2 recr 23 (no result: SRC1 TRFRET art, SRC3 TRFRET art)
COc1cc2[nH]c(=S)nc(NCCc3ccc(C)cc3)c2cc1OC	PPARg SRC-1 ag 21.2, SRC1 TRFRET art 2432, PPARg SRC2 recr 24.5, SRC3 TRFRET art 2231
COc1ccc(C(=O)NCc2ccc3c(c2)cc(C)n3C)cc1OC	none
Cn1c2ccccc2c2cc(C(=O)OCC(=O)N3CC(=O)Nc4ccccc43)sc21	SRC2 TRFRET art 2536 (no result: SRC1 TRFRET art, SRC3 TRFRET art)
COc1ccc(C(C(=O)NC2CCCC2)N(C(=O)c2snc(-c3ccc(F)cc3)c2N)c2ccc(OC)cc2)cc1 (stereo not given)	SRC2 TRFRET art 2223 (no result: SRC1 TRFRET art, SRC3 TRFRET art)
Cc1ccc(CNC(=O)CSc2c3c(nc4ccc(Cl)cc24)CCCC3)o1	none (no result: SRC1 TRFRET art, SRC3 TRFRET art)
COC(=O)Sc1nnc(-c2ccc(Br)cc2)o1	PPARg SRC-1 ag 44.6, PPARg SRC2 recr 54.3, PPARg SRC-3 ag 62.9, SRC2 TRFRET art 2802 (no result: SRC1 TRFRET art, SRC3 TRFRET art)
O=C(NCc1ccco1)c1cc(-c2cccnc2)nc2ccccc12	SRC1 TRFRET art 2325
CCCCN(CC)S(=O)(=O)N1CCC(C(=O)NCc2ccc(F)cc2)CC1	none (no result: SRC1 TRFRET art, SRC3 TRFRET art)
Cc1cc(=O)oc2cc(OCc3ccc(C(=O)OCC(=O)Nc4ccccc4OC(F)F)cc3)ccc12	none
COC(=O)c1ccccc1NC(=O)Cc1nc(-c2ccccc2)sc1-c1ccc(C)cc1	SRC3 TRFRET art 2243
COc1cccc(-c2csc(N3CCN(C(=S)Nc4ccccc4OC)CC3)n2)c1	SRC2 TRFRET art 2307 (no result: SRC1 TRFRET art, SRC3 TRFRET art)
CN1CCc2c(sc3c2C(=O)NC(c2ccc(-c4cccc(Cl)c4)o2)N3)C1 (stereo not given)	SRC1 TRFRET art 2385
CN1/C(=C\C(=O)COC(=O)Cn2nnc(-c3ccccc3)n2)C(C)(C)c2ccccc21	SRC2 TRFRET art 2474 (no result: SRC1 TRFRET art, SRC3 TRFRET art)
O=C(NCc1ccccn1)c1cc(-c2ccc(-c3ccccc3)cc2)nc2ccccc12	SRC3 TRFRET art 2387
Cn1c(=O)n(C)c2cc(NC(=O)c3ccccc3[N+](=O)[O-])c(Br)cc21	SRC2 TRFRET art 1997
Cc1nc2ccccc2nc1OCC(=O)NCC(F)(F)F	SRC1 TRFRET art 2331
COc1cc(-c2nc3ccccn3c2/N=C/c2cc(OC)c(OC)c(OC)c2)ccc1O	PPARg SRC-1 ag 23.2, PPARg SRC2 recr 25.8 (no result: SRC1 TRFRET art, SRC3 TRFRET art)
O=C(NCc1ccccn1)c1cc(-c2ccccc2)nc2ccccc12	none
Cc1cc(-c2n[nH]c(=S)n2-c2ccccc2)nn1C	none
Cc1ccccc1NC(C)C(=O)N/N=C/c1ccccc1OCc1cccc(Br)c1 (stereo not given)	none (no result: SRC1 TRFRET art, SRC3 TRFRET art)
O=S(=O)(c1ccccc1)c1nc(-c2ccco2)oc1N1CCOCC1	PPARg SRC-1 ag 26.1 (no result: SRC1 TRFRET art, SRC3 TRFRET art)
O=C(c1ccc(Cl)cc1)c1cnc(-c2ccc(Cl)cc2)s1	none (no result: SRC1 TRFRET art, SRC3 TRFRET art)
COc1ccc(C(=O)Nc2cc(-c3nn4c(C)nnc4s3)ccc2C)cc1	none (no result: SRC1 TRFRET art, SRC3 TRFRET art)
Cc1ccc(-n2ncc(Br)c(Br)c2=O)cc1	none
Cc1ccc(C)c(-c2csc(NC(=O)c3cnccn3)n2)c1	none
Cc1ccc(C)c(NC(=O)C(Sc2nnc(-c3cccs3)o2)c2ccccc2)c1 (stereo not given)	none
Clc1ccc(-c2nnc3sc(-c4ccc(Br)o4)nn23)cc1	PPARg SRC-3 ag 28 (no result: SRC1 TRFRET art, SRC3 TRFRET art)
O=C(Nc1nc(-c2ccccc2)nc2ccccc12)c1ccc(F)cc1	SRC3 TRFRET art 2774, PPARg SRC-3 ag 34
O=c1cc(O)c2c(=O)n(-c3ccccc3)c3c(c2o1)CCCCC3	none
Cc1[nH]nc2c1C(c1ccc(-c3ccc(Cl)cc3)o1)C(C#N)=C(N)O2 (stereo not given)	PPARg SRC2 recr 23
O=C(CCS(=O)(=O)c1cccc2nsnc12)NCc1ccccc1Cl	none (no result: SRC1 TRFRET art, SRC3 TRFRET art)
O=C(Nc1nc(-c2ccc3ccccc3c2)cs1)C1CCN(S(=O)(=O)c2cccs2)CC1	SRC3 TRFRET art 2381
COc1cccc(C(=O)NC(=S)Nc2ccc(N(C)C)cc2)c1	none
